# In publication PMC4336329 (PLoS ONE, 2015):
# In all, about 310,000 compounds went through this assay and about 14,000 (4.5%) showed an effect of 50% or more. The effect is printed as a negative number. Many of the other results were omitted from the sample, so strong results are more common in it than they were.
# Biological target: human ether-à-go-go-related gene (hERG) potassium channel (human, UniProt Q12809)
# Test: primary screen, population patch clamp on CHO cells stably expressing hERG; higher = less effect of the substance
# 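Further: peak tail current of the secondary pulse compared with the same well before compound.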
# Sequence of human ether-à-go-go-related gene (hERG) potassium channel (Q12809 whole entry, looked up): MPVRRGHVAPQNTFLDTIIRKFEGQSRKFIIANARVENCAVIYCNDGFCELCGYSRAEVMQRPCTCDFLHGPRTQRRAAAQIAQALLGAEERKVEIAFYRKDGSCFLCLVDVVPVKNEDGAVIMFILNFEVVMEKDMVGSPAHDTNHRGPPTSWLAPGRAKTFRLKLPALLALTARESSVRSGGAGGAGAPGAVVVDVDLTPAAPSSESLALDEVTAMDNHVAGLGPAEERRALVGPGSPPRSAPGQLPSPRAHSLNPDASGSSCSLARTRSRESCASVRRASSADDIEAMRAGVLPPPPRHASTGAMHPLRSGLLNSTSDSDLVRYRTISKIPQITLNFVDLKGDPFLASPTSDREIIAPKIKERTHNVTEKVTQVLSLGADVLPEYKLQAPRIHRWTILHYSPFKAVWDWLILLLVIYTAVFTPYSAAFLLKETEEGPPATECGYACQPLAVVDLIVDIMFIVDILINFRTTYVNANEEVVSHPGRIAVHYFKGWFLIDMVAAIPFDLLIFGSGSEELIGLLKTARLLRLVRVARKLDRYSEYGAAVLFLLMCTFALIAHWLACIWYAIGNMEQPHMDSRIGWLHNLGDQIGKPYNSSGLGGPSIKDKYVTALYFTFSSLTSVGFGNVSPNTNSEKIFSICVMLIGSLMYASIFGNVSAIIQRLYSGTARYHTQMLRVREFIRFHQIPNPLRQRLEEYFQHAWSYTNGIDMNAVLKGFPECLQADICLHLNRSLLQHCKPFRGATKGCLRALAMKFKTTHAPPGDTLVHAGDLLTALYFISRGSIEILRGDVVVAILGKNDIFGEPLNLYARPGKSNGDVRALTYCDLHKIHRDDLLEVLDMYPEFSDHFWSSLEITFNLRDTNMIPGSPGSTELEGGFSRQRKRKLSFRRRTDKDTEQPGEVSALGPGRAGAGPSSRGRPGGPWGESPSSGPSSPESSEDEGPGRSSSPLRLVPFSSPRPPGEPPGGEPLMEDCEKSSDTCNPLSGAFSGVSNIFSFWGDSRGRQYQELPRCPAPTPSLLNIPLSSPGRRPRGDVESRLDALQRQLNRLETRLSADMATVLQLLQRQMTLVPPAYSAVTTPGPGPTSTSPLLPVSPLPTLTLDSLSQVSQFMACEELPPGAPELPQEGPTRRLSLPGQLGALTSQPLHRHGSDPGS
row,SMILES,"hERG current change (%, negative = inhibition) at 10uM"
1,CCOc1cc(NC(=O)c2ccccn2)c(OCC)cc1NC(=O)c1cccc(C)c1,8.7%
2,COc1ccc(N(CC(=O)N2CCN(c3ccc(Cl)cc3)CC2)S(=O)(=O)c2c(C)n[nH]c2C)cc1,-10.1%
3,COc1ccc(N2CCN(C(=O)c3cccc(F)c3)CC2)c([N+](=O)[O-])c1,-73.2%
4,CCC(=O)OC1(C)C(=O)C=C2C=C(C3CC3)OC=C2C1=O (stereo not shown),12.5%
5,Cc1nnc(SCC(=O)Nc2cccc(Cl)c2)n1CC1CCCO1 (stereo not shown),-7.41%
6,Cc1c(-c2cc[n+]([O-])cc2)oc2ccc(Br)cc2c1=O,-54.2%
7,Cc1ccc(S(=O)(=O)N2CCCC(c3nnc4n3-c3ccccc3SC4)C2)cc1 (stereo not shown),-92.8%
8,O=c1c2[nH]c3ccccc3c2ncn1CCCn1ccnc1,-41.8%
9,CCN(CC)S(=O)(=O)c1ccc(S(=O)(=O)N2CCCC2C(=O)O)cc1 (stereo not shown),-0.323%
10,CCOC(=O)c1c(CN2CCOCC2)oc2ccc(OC)cc12,-7.29%
11,CCc1ccccc1N1CN(Cc2cccnc2)CNC1=S,3.35%
12,Cc1ccc(NC(=O)CN2CCCCCC2)cc1[N+](=O)[O-],23.1%
13,COCCN(CC(=O)Nc1cccc(C)c1C)C(=O)c1ccc2ccccc2n1,-0.121%
14,CN(Cc1ccccc1)c1cc(Cl)nc(N)n1,-1.61%
15,NC(=O)c1ccc(NC(=O)CSc2nnc(-c3ccncc3)n2Cc2ccco2)cc1,2.42%
16,Cc1cc(C(=O)N2CCN(c3ccc([N+](=O)[O-])cc3)CC2)n[nH]1,-78.5%
17,Cc1cc2cc(CN(Cc3ccco3)C(=O)NCc3ccccc3)c(=O)[nH]c2cc1C,-6.54%
18,COc1cc(CCN)ccc1O.Cl,15.1%
19,Cc1[nH]c2ccccc2c1SCCN,2.5%
20,C=CCn1c(SCC(=O)N2CCOCC2)nnc1C(C)NC(=O)c1ccccc1 (stereo not shown),13.4%
21,O=C(CCS(=O)(=O)c1ccccc1)Nc1nc2c(s1)CCCC2,0.42%
22,NC(=S)NC1CC2CC1C1C=CCC21 (stereo not shown),6.66%

row,SMILES,"hERG current change (%, negative = inhibition) at 10uM"
1,COC(=O)C[C@H]1c2cc(F)cc(F)c2S(=O)(=O)N1C1CCN(Cc2ccccc2)CC1,-32%
2,COc1c2c(cc3c1C(CC(O)Cc1ccccc1)N(C)CC3)OCO2 (stereo not shown),-61.3%
3,CC(C)(C)c1ccc(-c2c(C#N)c(N)nc3c2CCCC3)s1,-0.863%
4,NC(=O)NC(CC(=O)NCCc1ccc(S(N)(=O)=O)cc1)c1ccccc1Cl (stereo not shown),6.81%
5,S=C(NCc1ccco1)N1CCN(Cc2ccc(Cl)cc2Cl)CC1,-36.3%
6,COc1ccc(S(=O)(=O)N2CCN(Cc3cccc(OC)c3)CC2)cc1,-28.6%
7,O=C(NCCc1c[nH]c2ccccc12)OCCSS(=O)(=O)[O-].[Na+],9.49%
8,Cc1oc2ccc(Br)cc2c(=O)c1-c1nn[nH]n1,3.71%
9,O=C(c1ccccc1)N1CCN(c2ccc(N3CCOCC3)nn2)CC1,-1.73%
10,Cc1ccc(NC(=O)N2CCCC2C(=O)Nc2ccc(-n3cnnn3)c(C)c2)cc1 (stereo not shown),-18.7%
11,O=C(Cn1cccc1C(=O)c1ccccc1)NCCCc1ccccc1,-8.33%
12,CCOc1ccccc1Nc1nc(N)nc(CN(C)C2CCCCC2)n1,-76.1%
13,CCOC(=O)C1=C(COC(=O)COc2ccc(C(=O)CC)cc2)NC(=O)NC1C (stereo not shown),-25.5%
14,COc1cccc(-c2nn(-c3ccccc3)cc2CN(C)Cc2c(C)nc3ccccn23)c1,-59.9%
15,CC(OC(=O)CCc1nc2ccccc2[nH]c1=O)c1ccccc1 (stereo not shown),-5.1%
16,CC(C)(C)C1CCc2c(C(=O)NNC(=O)/C=C/C(=O)O)csc2C1 (stereo not shown),10.3%
17,CCOc1ccc(NC(=O)C2C3C=CC4(O3)C2C(=O)N(Cc2cccnc2)C4C(=O)NC2CCCCC2)cc1 (stereo not shown),16%
18,Cc1onc(-c2c(F)cccc2Cl)c1C(=O)N1CCc2ccccc2C1,-15.7%
19,COc1ccc(CNS(=O)(=O)c2ccc(-c3ccc(=O)[nH]n3)s2)cc1OC,-29.5%
20,CCN(CC(=O)NCc1ccco1)S(=O)(=O)c1ccc(F)cc1,5.61%
21,C/C(=C1\SC(N2CCOCC2)=NC1=O)c1ccc(C)cc1,-10.8%
22,Cc1cc(C)cc(N(CC(=O)N2CCC(C)CC2)S(C)(=O)=O)c1,-38.6%

row,SMILES,"hERG current change (%, negative = inhibition) at 10uM"
1,N#Cc1ccc(C(=O)CN2CCN(c3ccccc3)CC2)cc1,-42.8%
2,O=C(CCn1cccc1)Nc1ccc(OC(F)(F)F)cc1,2.32%
3,Cc1ccc(COc2ccsc2C(=O)NNC(N)=S)cc1,19.9%
4,Cc1ccc(N(CC(=O)N2CCN(c3ccc(F)cc3)CC2)S(=O)(=O)c2c(C)nn(C)c2C)cc1,-65.8%
5,O=C(N/C(=C/c1ccco1)C(=O)N1CCCC1)c1cccs1,-0.326%
6,O=C(NCCCCO)c1ccc2c3c(cccc13)CC2,7.52%
7,COc1ccc(S(=O)(=O)N2CCN(C(C)C(=O)Nc3ccc(C(C)C)cc3)CC2)cc1 (stereo not shown),-20.6%
8,Oc1ccc2ccccc2c1CN1CCN(C/C=C/c2ccccc2)CC1,14%
9,COc1cc(NC(=O)Nc2cccc([N+](=O)[O-])c2)cc(OC)c1,1.42%
10,COc1ccc(C(CC(=O)O)NC(=O)COc2ccc(C)cc2)cc1OC (stereo not shown),15.2%
11,C=CCNC(=O)c1cn(CC)c2cc(N3CCN(C(=O)c4ccco4)CC3)c(F)cc2c1=O,-63.6%
12,Cc1csc(SCC(=O)Nc2cc(S(=O)(=O)N3CCOCC3)ccc2N2CCOCC2)n1,-45.8%
13,O=C(CN1C(=O)NC2(CCCC2)C1=O)N1CCN(C(=O)c2ccco2)CC1,4.41%
14,CCCN1CCC(=O)N(CCSc2ccc(OC)cc2)CC1,-45.4%
15,COc1ccc(CC(=O)Nc2cc(Cl)ccc2N2CCCC2)cc1,15.7%
16,Cc1cc(N2CCN(C(=O)c3ccco3)CC2)n2ncc(-c3ccccc3)c2n1,-50.5%
17,COc1cc(SC)ccc1C(=O)N1CCN(S(=O)(=O)/C=C/c2ccccc2)CC1,-56.5%
18,CCOc1ccc(N(CC(=O)NCC2CCCO2)C(=O)CCC(=O)Nc2nccs2)cc1 (stereo not shown),2.69%
19,Cn1c(CNC(=O)c2cccs2)n[nH]c1=S,18.1%
20,CCCCCCN1C=CC=C/C1=C/C=C(C#N)C#N,-76.5%
21,O=C(CCN1CCN(c2ccccc2)CC1)Nc1cccc(Br)c1,-61.4%
22,O=C(Nc1ccccn1)c1cccc(S(=O)(=O)N2CCOCC2)c1,-6.45%

row,SMILES,"hERG current change (%, negative = inhibition) at 10uM"
1,CC1CCC(C(C)C)C(OC(=O)C2=C3c4ccccc4S(=O)(=O)N3CC2)C1 (stereo not shown),12.3%
2,COc1ccccc1CC(=O)Nc1ccc(O)cc1C(=O)O,0.828%
3,COc1cc(OC)c(NC2=NCCCCC2)cc1Cl,-0.664%
4,O=C(Nc1ccc(S(=O)(=O)Nc2ccccn2)cc1)c1ccc(Cl)cc1Cl,2.92%
5,COc1ccc(OCC(=O)N2CCN(S(=O)(=O)c3ccccc3[N+](=O)[O-])CC2)cc1,-31.2%
6,COc1ccc(S(=O)(=O)NCc2ccncc2)cc1NC(=O)c1ccccc1C,-36.6%
7,CC(=O)N1CCC(O)(c2cccc(C(F)(F)F)c2)CC1,12.7%
8,CCOC(=O)c1c(NC(=O)CCS(=O)(=O)c2ccccc2)sc2c1CCN(C(C)C)C2.Cl,-72.4%
9,O=C1CN(C(=O)/C=C/c2ccccc2F)c2ccccc2N1,-2.56%
10,O=C(NCC(=O)N1CCN(c2ccccc2F)CC1)c1ccc(Br)o1,-39.1%
11,Cc1ccc(Sc2ncnc3onc(C)c23)cc1,4.79%
12,Cc1ccc(S(=O)(=O)NCC(=O)OCN2C(=O)c3ccccc3C2=O)cc1,5.91%
13,O=C(CN1CCC(NC(=O)Cc2ccccc2)CC1)Nc1ccccc1Br,-29.2%
14,Cc1cccc(C2C3=C(CCCC3=O)N=C3c4ccccc4C(=O)C32)c1 (stereo not shown),-0.327%
15,CCn1c(-c2cc(-c3cc(OC)ccc3OC)nc3ccccc23)n[nH]c1=S,-10.3%
16,CC(C)(O)C#Cc1ccc(CN2CCN(Cc3ccccc3)C(CCO)C2)s1 (stereo not shown),4.64%
17,COc1ccc(/C=C(\NC(=O)c2ccccc2)C(=O)N2CCN(C)CC2)cc1OC,20%
18,Cc1ccccc1Nc1ncnc2c1cnn2C,4.92%
19,CC(C)(CO)NCc1c(OCc2ccc(Cl)cc2)ccc2ccccc12.Cl,-75.6%
